Consider 50 compounds from PubChem BioAssay (NCATS).

For test [1], the system named is Zika virus NS2B-NS3 protease (linked construct). The experiment in a line: Confirmatory screen NINDS AMC qHTS for Zika virus inhibitors (AID 1347152).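 Note: AMC fluorescence gain from cleaved Bz-Nle-KRR-AMC substrate over 15 min; top concentration of the series differs between compounds; nearly all actives have a fitted effect of over 70% in size.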 Summed up:
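Purified NS2B-NS3 protease with NS2B hydrophilic domain linked to NS3 protease domain by flexible linker, 1 nM final in 10 mM Tris-HCl pH 8.0, 0.01% Tween 20. Compounds preincubated 15 min, room temperature; Bz-Nle-KRR-AMC 10 microM (Km 18.3 µM); 15-min fluorescence change, 4-parameter Hill fit.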
On the technique in general: Quantitative high-throughput screening tests each substance at several concentrations.

In test [2] the test system is Zika virus NS2B-NS3 protease (unlinked complex). Nature of the test: Confirmatory screen GU AMC qHTS for Zika virus inhibitors (AID 1347153). Note: nearly all actives have a fitted effect of over 70% in size. Summed up: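 Compounds were preincubated 15 min at room temperature with 25 nM noncovalent NS2B-NS3 protease at pH 8.0; AMC substrate added at 10 microM and 15-min fluorescence gain (340/450 nm) converted to percent inhibition, fitted 4-parameter.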

Test [3] is described as follows: Confirmatory screen NINDS Rhodamine qHTS for Zika virus inhibitors (AID 1347161).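 Note: purified Zika NS2B-NS3 protease with linked NS2B cofactor domain and Rhodamine110 peptide substrate; series mostly up to about 110 µM; nearly all actives have a fitted effect of over 60% in size.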 The procedure, abridged:
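Single-chain NS2B-NS3 protease, 25 nM, pH 8.0; compounds preincubated 15 min. Activity: Rhodamine110 release from 1.5 microM substrate over 15 min, room temperature, data fitted to 4-parameter Hill.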

Test [4] can be described thus: Vero cells viability qHTS for Zika virus inhibitors (AID 1347167). The procedure, abridged:
(§1)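 qHTS titration; 24-48 h compound exposure, 37 degrees C/5% CO2; DMEM, 4% FBS; CellTiter Glo ATP luminescence.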

Test [5] is described as follows: HepG2 cells viability qHTS for Zika virus inhibitors (AID 1347168). Summed up: as §1
The test system of test [6] is Zika virus NS2B-NS3 protease. Nature of the test: Primary screen GU AMC qHTS for Zika virus inhibitors (AID 1347154). Note: nearly all actives have a fitted effect of over 70% in size. Note: potency is the fitted concentration of half-maximal effect. The procedure, abridged:
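Unlinked Zika NS2B hydrophilic domain–NS3 protease complex at 25 nM in 10 mM Tris-HCl pH 8.0, 0.01% Tween 20, with an AMC peptide substrate. Fluorescence change (340/450 nm) over 15 min at room temperature, normalized to controls, fitted to 4-parameter Hill.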

In test [7] the target is Lysine-specific demethylase 5B (Homo sapiens) (UniProt Q9UGL1). Nature of the test: Optimization screen for KDM5B Histone Demethylases FDH coupled qHTS against the LOPAC library (AID 1347166). Summed up: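 KDM5BDeltaAP (200nM final) in 50mM HEPES pH 7.5, 0.01% Tween-20 was preincubated with compound for 10 min at room temperature. A substrate mix of 12.5uM H3K4Me3, 25uM a-ketoglutarate, ascorbate, Fe2+, NAD+ and formaldehyde dehydrogenase was then added. NADH fluorescence (340/450 nm) was read initially and after 30 min.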

For test [8], the system named is Zika virus NS2B-NS3 protease (unlinked complex). Nature of the test: Primary screen GU Rhodamine qHTS for Zika virus inhibitors: Unlinked NS2B-NS3 protease assay (AID 1347159). Note: nearly all actives have a fitted effect of over 60% in size. Summed up: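 Percent inhibition came from the 15-min rise in Rhodamine110 fluorescence (1.5 microM substrate, ~15% conversion), normalized to no-inhibitor and no-enzyme wells and Hill-fitted. Unlinked protease, 25 nM, pH 8.0 Tris buffer; compounds up to 114 microM, 15-min preincubation.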

In test [9] the test system is Zika virus NS2B-NS3 protease (linked construct). Nature of the test: Primary screen NINDS Rhodamine qHTS for Zika virus inhibitors (AID 1347160). Note: nearly all actives have a fitted effect of over 55% in size. The settings on record: outcome: dose series up to 57.1 µM. The procedure, abridged:
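Rhodamine110-peptide cleavage (1.5 µM substrate) by 25 nM linked NS2B-NS3 enzyme at pH 8.0 (Tris, Tween 20), after 15 min RT preincubation with compounds; 15-min fluorescence change normalized to controls and Hill-fitted.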

Records with an inconclusive call do not appear. A call without a number means that no potency is given here. The source made the active and inactive calls. Calls come from the whole dose curve; as a rule, active = well fitted curve in the direction sought with a large enough effect; inconclusive = small, poorly fitted or top-dose-only effect, or another doubt; inactive = no such curve, though single readings can be large; an effect the other way counts as inactive or inconclusive.

Lysine-specific demethylase 5B (Homo sapiens), sequence (Q9UGL1 whole entry, looked up): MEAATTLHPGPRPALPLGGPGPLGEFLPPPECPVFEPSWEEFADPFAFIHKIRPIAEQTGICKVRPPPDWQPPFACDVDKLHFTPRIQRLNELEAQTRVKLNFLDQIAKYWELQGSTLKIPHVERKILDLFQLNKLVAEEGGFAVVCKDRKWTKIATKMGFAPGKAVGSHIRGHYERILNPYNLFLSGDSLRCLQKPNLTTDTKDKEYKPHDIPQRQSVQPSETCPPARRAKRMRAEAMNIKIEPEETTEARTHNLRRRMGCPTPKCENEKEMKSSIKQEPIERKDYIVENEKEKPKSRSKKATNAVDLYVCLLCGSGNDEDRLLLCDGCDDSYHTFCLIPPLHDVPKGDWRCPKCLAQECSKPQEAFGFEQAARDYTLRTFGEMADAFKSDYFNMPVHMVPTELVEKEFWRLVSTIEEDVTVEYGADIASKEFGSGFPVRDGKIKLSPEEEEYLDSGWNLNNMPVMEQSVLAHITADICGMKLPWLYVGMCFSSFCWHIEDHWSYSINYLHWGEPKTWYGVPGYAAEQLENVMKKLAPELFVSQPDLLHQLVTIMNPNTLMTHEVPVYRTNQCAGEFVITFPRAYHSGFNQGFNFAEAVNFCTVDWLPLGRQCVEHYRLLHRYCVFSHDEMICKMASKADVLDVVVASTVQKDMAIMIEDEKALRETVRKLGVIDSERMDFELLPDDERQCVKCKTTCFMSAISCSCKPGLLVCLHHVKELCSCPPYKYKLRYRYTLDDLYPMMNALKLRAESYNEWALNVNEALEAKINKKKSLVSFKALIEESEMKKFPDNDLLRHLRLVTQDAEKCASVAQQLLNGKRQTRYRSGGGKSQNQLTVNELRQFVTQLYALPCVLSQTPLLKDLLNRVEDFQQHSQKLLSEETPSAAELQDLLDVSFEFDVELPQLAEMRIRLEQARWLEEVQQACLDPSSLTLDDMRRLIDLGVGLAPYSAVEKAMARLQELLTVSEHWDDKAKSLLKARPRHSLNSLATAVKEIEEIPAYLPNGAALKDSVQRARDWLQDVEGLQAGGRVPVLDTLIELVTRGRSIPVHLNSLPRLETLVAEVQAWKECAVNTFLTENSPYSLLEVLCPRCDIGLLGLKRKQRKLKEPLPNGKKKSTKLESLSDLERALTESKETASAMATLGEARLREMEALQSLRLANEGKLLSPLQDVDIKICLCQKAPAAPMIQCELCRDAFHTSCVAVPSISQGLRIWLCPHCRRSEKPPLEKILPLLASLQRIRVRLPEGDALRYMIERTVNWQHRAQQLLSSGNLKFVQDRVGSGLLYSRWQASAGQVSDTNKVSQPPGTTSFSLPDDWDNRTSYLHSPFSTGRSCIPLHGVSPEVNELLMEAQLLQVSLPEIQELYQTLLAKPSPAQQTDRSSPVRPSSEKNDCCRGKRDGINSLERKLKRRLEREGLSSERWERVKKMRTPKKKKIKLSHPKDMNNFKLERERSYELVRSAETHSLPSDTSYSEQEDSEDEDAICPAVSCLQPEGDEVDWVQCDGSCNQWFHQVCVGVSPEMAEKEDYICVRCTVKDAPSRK

As to `Oc1ccc([C@H]2CNCc3c2ccc(O)c3O)cc1O`, the compound was classed as inactive in test [1], in test [2], in [4] and in test [5]. Moreover, the Potency result in test [3] was “inactive”.

Regarding `CC(C)=CCN1CC[C@@]2(C)c3cc(O)ccc3C[C@@H]1[C@@H]2C`, the result in test [4] and in [5] was inactive.

In the case of `C=CCN1CC[C@]23CCCC[C@H]2[C@H]1Cc1ccc(O)cc13`, the Potency result in test [6] is “inactive”.

For `Nc1ccccc1C(=O)OCC(O)CO` (centres undefined), the Potency in test [6] is 16.1 µM (active).

`COCC(=O)N(c1c(C)cccc1C)C(C)C(=O)OC` (centres undefined): in test [6], the Potency result was “inactive”.

Consider `Clc1ccc(C(OCCN2CCCCC2)c2ccccc2)cc1` (centres undefined), for which the Potency result in test [6] was “inactive”.

In the case of `CCOC(=O)C1(c2ccccc2)CCN(CCc2ccc(N)cc2)CC1`, in [6], the Potency result was “inactive”.

`ClC1=C(Cl)C2(Cl)C(CBr)CC1(Cl)C2(Cl)Cl` (centres undefined): the Potency entry in test [6] is “inactive”.

Consider `COc1ccc(CN2CCNCC2)c(OC)c1OC`, for which, in test [6], the Potency entry was “inactive”.

As for `C[C@]12CC[C@H]3[C@@H](CCC4=CC(=O)CC[C@@H]43)[C@@H]1CC[C@@H]2O`, the Potency entry in test [6] was “inactive”.

For the compound `CN1C(=O)[C@@H](NC(=O)c2cc3ccccc3[nH]2)N=C(c2ccccc2)c2ccccc21`, the Potency result in [6] was “inactive”.

On to `Oc1c(Br)cc(Br)cc1Br`, for which, in test [6], the Potency result was “inactive”.

As for `CNC(C)Cc1ccc2c(c1)OCO2` (centres undefined), in test [6], the Potency entry was “inactive”.

`COP(=O)(OC)OC=C(Cl)Cl`: the Potency result in test [6] is “inactive”.

Consider `CN(C)CCc1c[nH]c2cccc(O)c12`, for which the Potency result in test [6] is “inactive”.

`CCO[C@H]1O[C@@H]2OC3(C)CC[C@H]4[C@H](C)CC[C@@H]([C@H]1C)[C@@]24OO3`: the Potency result in [6] was “inactive”.

Turning to `Nc1ccc(Cl)cc1C(=O)c1ccccc1F`, in [6], the Potency entry was “inactive”.

Turning to `CCCC(C)C1(CC)C(=O)N=C(S)NC1=O` (centres undefined), the Potency result in [6] is “inactive”.

With `COP(=S)(OC)Oc1ccc(S(N)(=O)=O)cc1`, in [6], the Potency entry was “inactive”.

For `CC(C)NCC(O)c1ccc(N)c(C#N)c1` (centres undefined), the Potency result in [6] is “inactive”.

Regarding `CC(C)C(Br)C(=O)NC(N)=O` (centres undefined), in test [6], the Potency result is “inactive”.

Regarding `CCS(=O)(=O)C(C)(C)S(=O)(=O)CC`, in test [6], the Potency entry was “inactive”.

On to `CCOC(C(=O)OCCN(C)C)(c1ccccc1)c1ccccc1`, for which the Potency entry in test [6] was “inactive”.

As for `NC1(c2ccccc2)CCCCC1`, the Potency result in test [6] is “inactive”.

`Cc1ccc(N=CN(C)C=Nc2ccc(C)cc2C)c(C)c1`: the Potency entry in [6] is “inactive”.

With `CCC1(c2cccc(O)c2)CCCCN(C)C1` (centres undefined), the Potency result in test [6] was “inactive”.

Take `C[C@@H]1O[C@@H](O[C@@H]2C=C3CC[C@@H]4[C@H](CC[C@]5(C)[C@@H](c6ccc(=O)oc6)CC[C@]45O)[C@@]3(C)CC2)[C@H](O)[C@H](O)[C@H]1O`: the Potency entry in test [6] was “inactive”.

Take `CCN(CC)Cc1nccn1-c1ccc([N+](=O)[O-])cc1C(=O)c1ccccc1Cl`: the Potency result in [6] is “inactive”.

`COc1ccc(OC)c(CC(C)N)c1` (centres undefined): in test [6], the Potency entry was “inactive”.

On to `ClCc1cccc(Cl)c1`, for which the Potency entry in [6] is “inactive”.

On to `CN1C[C@@H](NS(=O)(=O)N(C)C)C[C@@H]2c3cccc4c3c(cn4C)C[C@H]21`, for which the Potency entry in test [6] is “inactive”.

For `CCC(=O)O[C@H]1CC[C@H]2[C@@H]3CCC4=CC(=O)CC[C@]4(C)[C@H]3CC[C@]12C`, the Potency entry in [6] is “inactive”.

`COP(=S)(OC)Oc1ccc(Sc2ccc(OP(=S)(OC)OC)cc2)cc1`: the Potency result in test [6] was “inactive”.

`CC(Cc1ccccc1)NCc1ccccc1Cl` (centres undefined): the Potency entry in test [6] is “inactive”.

With `C[N+]1(C)[C@@H]2CC[C@H]1CC(OC(=O)C(CO)c1ccccc1)C2` (some centres undefined), the Potency result in test [6] was “inactive”.

For `Oc1ccc2[nH]cc(CCCCN3CC=C(c4ccccc4)CC3)c2c1`, the Potency result in [6] was “inactive”.

In the case of `CN1C2CCC(C)(C)C1CC(OC(=O)C(O)(c1cccs1)c1cccs1)C2` (centres undefined), the Potency result in test [6] was “inactive”.

On to `c1ccc2c(c1)Sc1ccccc1N2CC1CN2CCC1CC2` (centres undefined), for which, in test [6], the Potency entry is “inactive”.

Regarding `COc1cc(CC(C)N)cc2c1OCO2` (centres undefined), the Potency result in test [6] was “inactive”.

For `COc1cc(N)c(Cl)cc1C(=O)NC1CN2CCC1CC2` (centres undefined), the Potency result in test [6] is “inactive”.

Regarding `CC1COC2(c3ccccc3Cl)c3cc(Cl)ccc3NC(=O)CN12` (centres undefined), the Potency result in test [6] was “inactive”.

With `O=C(O)c1nn(Cc2ccc(Cl)cc2Cl)c2ccccc12`, in [6], the Potency entry is “inactive”. For the same compound, in test [7], the outcome was inactive.

As for `CN1CCc2cc(Cl)c(O)cc2[C@H]2c3ccccc3CC[C@@H]21`, the Potency result in test [6] was “inactive”.

As for `CC(C)(O)C(Cl)(Cl)Cl`, the Potency entry in test [6] is “inactive”.

As for `CC(=O)OC1(c2ccccc2)CCN(CCc2ccccc2)CC1`, in test [6], the Potency entry is “inactive”.

As for `Cc1ccc([N+](=O)[O-])[c]2c1[O][Hg]2`, the Potency entry in [6] is “inactive”.

Take `CCCN(CCC)CCc1c[nH]c2ccccc12`: in [6], the Potency result was “inactive”.

As for `CCCOC(=O)Cc1ccc(OCC(=O)N(CC)CC)c(OC)c1`, the Potency entry in test [6] is “inactive”. For the same compound, in test [8], the result was inactive.

With `C[N+]1(CCC(C(N)=O)(c2ccccc2)c2ccccc2)CCCCC1`, in [6], the Potency entry is “inactive”.

As for `COc1ccc2c(C(=O)c3ccc(Cl)cc3)c(C)n(CC(=O)O)c2c1`, in [6], the Potency result is “inactive”. The compound was classed as inactive in test [8] and in test [9].
